Reference: the supplement of paper PMC11417369
Whole data set: some 25,000 sequences, median “ln(normalized median fluorescence intensity)” near 9.3, cut for the highest 2% near 10. Shown is part of a subset that was picked to be rich in the highest values.

tested on: PF3D7_0420300 AP2 domain 1 (GST-tagged); assay: gcPBM binding intensity (ln(normalized median fluorescence intensity)); higher = stronger DNA binding
In short: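 Using an Agilent 4 × 180k array, primer-extended double-stranded 36-bp intergenic genomic probes and negative controls were exposed for 1 h to GST-fused P. falciparum DNA-binding domains expressed in E. coli. Binding was carried out in 1× PBS with 1% milk, 0.2 mg/ml BSA, 0.5% salmon testes DNA and 0.03% Triton X-100, and protein was detected with Alexa488 anti-GST antibody and a 488 nm scan. Binding intensity is the highest Masliner-normalised natural-log median intensity across replicate spots of either probe orientation.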

Sequence | gcPBM binding intensity (ln)
ATTTACATAATAAAATGTACATTTATAAATATTATA [XGTACX_site1901] | 9.13
TATATATTATATAAATAAATAAATATATATATTTAT [TGCATGCA_negctrl_site270] | 8.94
CGTGGGAGCGGACACACACACACACCCATATATATA [CACACA_site4340] | 10.1
TACAATGAAAAAATAACATGCAATTATATTTCTCTT [TGCATGCA_site833] | 9.17
TACACGCTAAAATACACACACACACCCACATATATA [CACACA_site4153] | 10.2
TTTTAAGAATAAAATTGTACACATACATGTGTTCGC [XGTACX_site438] | 9.09
ATAAATAATATAAATACACACTAAAAAAAATATATA [CACACA_site4456] | 9.7
AATACTCAAAAGAATCGTACAAACAACACTCCCACG [XGTACX_site7564] | 9.4
TAATTTTTTTTAAATACACACTGAAATGTGAATTTT [CACACA_site4476] | 8.96
AATATGAACAGACACACACACACAAAAAAAAAAAAA [CACACA_site2012] | 10
TATTTATACCTATACACACACACACGGATATTTATA [CACACA_site7123] | 10.2
TATACAGACAGACACACACACATATATATATATATA [CACACA_site1734] | 9.82
AAAAAAAAAAAAAATACACACAAATAATAAAAATAA [CACACA_site1431] | 9.85
CATATATATAAATACACACACACACCCCTTATAATT [CACACA_site4064] | 10.2
AATAAATAAATAAATATATATATATATATATATATA [CACACA_negctrl_site708] | 8.86
TCATAGTAGAAACACACACACACACCCATATATATA [CACACA_site1737] | 10.2
GGCATACACGGACACACACACACACCGACATATATA [CACACA_site4493] | 10.3
TATATAAAAATATACACACACAAATGTATATATATA [CACACA_site220] | 9.68
ATAAAAACATAAAAATGTACATATATATATATATAT [XGTACX_site7165] | 9.23
CAGAAATAGAGATACACACACACATATATTTATGTA [CACACA_site3968] | 10.2
ATTTGGCATGGACACACACACACACCGACAGACATA [CACACA_site4491] | 10.2
TAATAAAAATAAAATTGTACTAATAACATTTCATTA [XGTACX_site3703] | 8.94

Sequence | gcPBM binding intensity (ln)
CACATACAGATATATACACACAAATATATATACTCA [CACACA_site4591] | 9.76
TAAAGGCAAACAAACACACACACATATATACATATA [CACACA_site2123] | 10.2
CACAGTGATATAAAAACACACATGAATTATAATTTC [CACACA_site1667] | 9.43
AACTTGTATTTATACACACACACACTAGCTTTTTTT [CACACA_site5132] | 10.2
GTACTTGTATTATGCACACATATAATTAAACATATA [CACACA_site3312] | 9.41
TATACATACAGACCCACACACAAAAAAAAAAAAAAA [CACACA_site6536] | 9.38
AGAAAGAAAGAATACACACACACATATATAAATATC [CACACA_site7716] | 10.2
TTTGTGATATTATATTGTACCCTATATTTATTATAA [XGTACX_site4240] | 9.56
TTATACTTTGGGTGGTGTACTATATTATGCTTATAA [XGTACX_site1106] | 9.51
AAAAAAATTGGGAAAAGTACTTGCAGCTAGCTAAAA [XGTACX_site5178] | 9.18
AAAAAAAACAGACACACACACAAATATATAAAAATA [CACACA_site1172] | 10
CACCCACACCAACACACACACATATATAATATATAT [CACACA_site595] | 10.1
AAAAAAAAAAAAAAAACACACATTTAGCAATCTACA [CACACA_site3706] | 9.32
TTATACTAAATGAACACACACACATATATATATATA [CACACA_site99] | 9.81
GATAAATTAAAACACACACACATATATATATATATA [CACACA_site3962] | 9.67
GTTAATATTTTTGGGGGTACTTAAAAAAAAAAAAAA [XGTACX_site1477] | 9.22
TAAATAAATTATTTTCGTACTTATTTATTTTAATTA [XGTACX_site283] | 9.03
AAACATATAAACATATGTACATATAAACATATATAC [XGTACX_site5026] | 9.42
AAAGAATAATTAAATACACACATATTGCAGTAAAAA [CACACA_site7201] | 9.69
ATTACATAACAATATACACACTATTGATTAAAGAGA [CACACA_site5602] | 9.56
AACTTTGGCAAACACACACACACACCCACACCCACA [CACACA_site588] | 10.3
CACCCACCCAGACACACACACACAAAAAAAAAAAGA [CACACA_site499] | 10.1
